In all, about 52,000 compounds went through this assay and about 4,300 (8.3%) were called active. The sample as a whole holds a higher share of actives than the screen did. Values without a mark were called inactive. No stated cut-off is given here; in the data, active means survival mostly below about 52% (no sharp cut-off); inactive means mostly above about 56%.

For this experiment, the system named is DeltatarO mutant. Description: S. aureus survival, RN4220 and DeltatarO strains – OD600, teichoic acid synthesis inhibitors, primary screen (AID 463173). To be noted: S. aureus RN4220 wild type/DeltatarO growth, OD600, 18 h, active compounds read low, screened at 18.75 µg/mL (by protocol).
On to `COc1ccc2c(c1)CC(C(=O)Nc1cc(OC)c(OC)c(OC)c1)CO2` (stereo unspecified), for which the survival is 83%.

For `O=C(NCc1ccco1)c1ccc2c(c1)N(Cc1ccc(F)cc1)C(=O)c1ccccc1S2=O` (stereo unspecified), the survival is 76%.

`O=C(c1ccc2c(c1)OCO2)c1cn(Cc2ccc(F)cc2)c2ccccc2c1=O`: the survival was 68%.

With `COc1cccc(NC(=O)CCN2C(=O)c3ccccc3Sc3ncccc32)c1`, the survival is 102%.

As for `CC(C(=O)c1ccccc1)C1(O)C(=O)Nc2ccccc21` (stereo unspecified), the survival is 94%.

As for `Cc1cccc(-n2c(CCN3C(=O)c4ccccc4C3=O)nc3ccccc3c2=O)n1`, the survival was 87%.

As to `CCOc1ccc(CCNC(=O)C2Cc3ccccc3N2C(=O)CC)cc1OCC` (stereo unspecified), the survival is 93%.

For the molecule `CCOC(=O)C(CC)Sc1ncnc2sc3c(c12)CCCC3` (stereo unspecified), the survival is -7% (active).

For `CCOc1ccccc1NC(=O)CSc1nc(-c2cccs2)cc(C(F)(F)F)n1`, the survival is 69%.

As to `CN(C)S(=O)(=O)c1ccc(S(=O)(=O)N(Cc2ccccc2F)C2CC2)cc1`, the survival is 91%.

For the molecule `COC(=O)c1c(NC(=O)COc2ccc(C)cc2Br)sc2c1CCCC2`, the survival was 61%.

For `CCOC(=O)c1scc(-c2ccccc2)c1S(=O)(=O)N1CCN(c2ccccc2OC)CC1`, the survival is 94%.

As for `Cc1nc(N)c(S(=O)(=O)c2ccccc2)c(Nc2ccc(Br)cc2)n1`, the survival was 87%.

With `CCOC(=O)c1c(Nc2cccc(C(=O)OC)c2)nnc(-c2ccccc2)c1-c1ccccc1`, the survival was 16% (active).

On to `Cc1ccc(C)c(NC(=O)Cn2c(SCC(=O)NCc3ccccc3)nc3ccccc32)c1`, for which the survival was 101%.

Turning to `CCCC(=O)Nc1cccc(-c2cn3c(C)csc3n2)c1`, the survival was -5% (active).

For `CCN(CC)CCn1c(-c2ccccc2)csc1=Nc1ccccc1`, the survival is 42% (active).

For the molecule `COC(=O)c1ccc(NC(=O)c2cccc3c2C(=O)N(C2CCCCC2)C3)cc1`, the survival is 80%.

`CC(=O)N(C)c1nc(-c2ccccc2)cs1`: the survival is 80%.

As for `Cc1cccc2cc(CN(Cc3ccco3)C(=O)c3ccccc3)c(=O)[nH]c12`, the survival is 95%.

In the case of `CCOc1ccc(NC(=O)c2ccc(-c3cccc(Cl)c3C)o2)cc1`, the survival was 42% (active).

With `CCCCN(C)CCCNC(=O)C1CCN(S(=O)(=O)CC)CC1`, the survival was 108%.

On to `Cc1ccccc1CN1CCc2nc(N3CCN(c4ccccn4)CC3)ncc2C1`, for which the survival was 94%.

For `COc1ccc(CCNc2nc3cc(OC)c(OC)cc3c3nc(-c4cccnc4)nn23)cc1OC`, the survival was 117%.

Take `CCC(Cn1nnc2ccccc2c1=O)NC(=O)Nc1ccc(C)cc1` (stereo unspecified): the survival is 55%.

`COC(=O)c1cc2sccc2n1Cc1nc(-c2ccc(Cl)cc2)oc1C`: the survival was 90%.

On to `Cc1c(C(=O)N(C)C)sc2c1c(=O)n(-c1ccc(Cl)c(Cl)c1)c(=O)n2CC(=O)Nc1ccc(Br)cc1F`, for which the survival was 144%.

In the case of `CCN(CC)c1ccc(NC(=O)c2cnn(-c3ccccc3)c2-n2cccc2)c(C)c1`, the survival is 115%.

Turning to `CCOc1ccccc1NC(=O)c1nc(S(=O)(=O)Cc2cccc(C)c2)ncc1Cl`, the survival was 66%.

Regarding `CCc1nnc2c(N3CCN(c4cccc(C(F)(F)F)c4)CC3)nc3ccccc3n12`, the survival was 108%.

On to `COc1ccc(Cn2c(=O)c3oc4ccccc4c3n(Cc3cccc(C(F)(F)F)c3)c2=O)cc1`, for which the survival was 73%.

For `COc1ccc(N2CC(NC(=O)c3ccc(Br)o3)CC2=O)cc1` (stereo unspecified), the survival is 81%.

With `COc1ccc(CCNc2nc(-c3ccc(Cl)cc3)cc(C(F)(F)F)n2)cc1OC`, the survival was 8% (active).

With `CN1CCN(Cc2nnnn2CC2CCCO2)CC1` (stereo unspecified), the survival is 95%.

Consider `CCOc1ccc(Nc2oc(/C=C/c3ccc(OC)c(OC)c3)nc2C#N)cc1`, for which the survival is 55% (active).

Consider `CN(C)c1ccc(C(CNC(=O)COc2ccc(Cl)cc2)N2CCOCC2)cc1` (stereo unspecified), for which the survival was 55%.

Take `O=C(O)CCSc1nc2ccccc2o1`: the survival is 87%.

As for `CCCn1c2ccccc2c2cnn(CC(=O)NCc3cc(OC)ccc3OC)c(=O)c21`, the survival was 122%.

Turning to `Cc1ccc(C)c(NC(=O)CCNS(=O)(=O)c2ccc3c(c2)CCCC(=O)N3)c1`, the survival is -4% (active).

Turning to `Clc1ncnc2sc3c(c12)CCCC3`, the survival is 86%.

On to `O=C(Nc1cc(-c2ccccc2)sc1C(=O)O)c1cccc(F)c1`, for which the survival is 38% (active).

`CCN1C(C(=O)c2ccccc2)=C(OC(=O)COc2ccc(OC)cc2)c2ccccc2S1(=O)=O`: the survival was 60%.

With `Cn1c(=O)c(=O)n(C)c2cc(S(=O)(=O)CCC(=O)Nc3cccc(C(F)(F)F)c3)ccc21`, the survival is 80%.

For the molecule `Cc1ccccc1C(=O)Nc1nc(-c2ccc(Br)cc2)ns1`, the survival was 49%.

Consider `CCCCOc1cccc(C(=O)Nc2cc(NC(=O)c3ccco3)ccc2OC)c1`, for which the survival is 23% (active).

Turning to `COc1cc(N(C(=O)Cn2nnc3ccccc32)C(C(=O)NCC2CCCO2)c2ccc(F)cc2)ccc1-n1cnnn1` (stereo unspecified), the survival was 105%.

With `CS(=O)(=O)N1CCC(c2nc(-c3ccc(S(=O)(=O)NCC4CCCO4)cc3)no2)CC1` (stereo unspecified), the survival was 85%.

With `CC(C)CCNC(=O)c1cccc(Nc2nc3ccccc3n3nnnc23)c1`, the survival was 39% (active).

As for `O=C(/C=C/c1ccccc1)Nc1nc2n(n1)C(c1ccc(Cl)cc1)C=C(c1ccccc1)N2` (stereo unspecified), the survival was 38% (active).

As for `Cc1ccc(N2CCN(c3c(CN4CCCC4)c(=O)oc4ccccc34)CC2)c(C)c1`, the survival was 67%.

For `CCOC(=O)c1ccccc1NC(=O)CN1C(=O)CC(c2ccco2)Sc2ccccc21` (stereo unspecified), the survival was 72%.

On to `CCn1cc(S(=O)(=O)c2ccccc2)c(=O)c2cc(F)c(N3CCCC3)cc21`, for which the survival was 107%.

In the case of `COc1ccc(NC(=O)CCn2nc(-c3ccc(Cl)cc3)c3ccccc3c2=O)cc1`, the survival is 76%.

Turning to `CCOC(=O)N1CCc2c(sc3c2c(=O)n(Cc2ccccc2)c(=O)n3CC(=O)Nc2ccc(C)cc2C)C1`, the survival was 71%.

With `CCOc1ccccc1NC(=O)c1ccc2c(Cl)c3c(nc2c1)CCC3`, the survival is 82%.

Take `CC[N+](C)(C)Cc1ccco1`: the survival was 80%.

The record behind these values is PubChem BioAssay AID463173 (ICCB-Longwood Screening Facility, Harvard Medical School, 2010).
